Bioassay records as filed in PubChem.
Only some compounds are listed: those with a hit (about 3.4% of all), similar ones and a draw of the others.
FXN GAA850 act: FXN promoter activators, primary screen, cell-based, luciferase luminescence, HEK293 lucGAA850 | HEK293 lucGAA850 FXN promoter luciferase reporter, 24 h; percent of 10 µM SAHA response | activation, % at 6 µM | 360,000 compounds, 0.56% hits;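 active = activation above the average of all compounds screened plus 3 SD, cutoff fixed separately per campaign, cut at about 7.5% in these data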;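 note: 0% = DMSO wells and 100% = 10 µM SAHA wells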
HSF1 inhib: HSF1 inhibitors in luciferase reporter cells, primary screen, cell-based, NIH3T3, luminescence. NIH3T3-HGL HSE-luciferase, MG132-induced, luminescence 8 h; hits give low values. 300,000 compounds, 0.77% hits. activity change, negative = inhibition, % at 7.5 µM (by protocol). AID 2098, 2009;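 active = more than half of replicate wells show activity change below -50%, luminescence cut by over half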;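 note: luciferase reports HSF-1 transcriptional activity via heat shock element; 0% = median of DMSO wells and -100% = zero luminescence signal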
HSP90 refold inh: HSP90 inhibitors, primary screen, cell lysate, luminescence; inhibition, % at 5.6 µM; Heat shock protein HSP 90 (rabbit reticulocyte lysate; luciferase refolding); AID 1789, 2009; Rabbit reticulocyte lysate, luciferase refolding luminescence, 3 h; 290,000 compounds, 0.91% hits;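 active = inhibition above the screen-wide mean plus 3 SD, computed separately per campaign, cut at about 16% in these data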;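 note: 0% = DMSO wells and 100% = 60 µM geldanamycin wells; inhibitors lower the luminescence because luciferase stays unfolded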
SMARCA2 act: SMARCA2 (BRM) function activators, primary screen, cell-based, luminescence, high throughput | 370,000 compounds, 1% hits | MG213 cells, MMTV-luciferase reporter, dexamethasone, overnight | activation, % at 9.1 µM; in the data active = activation above about 7.8%;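 note: 0% = vehicle wells and 100% = reference activator wells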
PG9 Ab binder: binders of HIV-1 gp120 antibody PG9, primary screen, biochemical, TR-FRET | TR-FRET gp120-PG9 antibody binding | HIV-1 gp120 / PG9 antibody interaction | 360,000 compounds, 0.43% hits | inhibition, % at 6.7 µM; in the data active = inhibition above about 8.5%
AI-2 QS mod: Vibrio harveyi AI-2 quorum sensing modulators, primary screen, JMH597 strain, luminescence/OD600 ratio; 300,000 compounds, 0.4% hits; activity change, % at 7.5 µM; Vibrio harveyi JMH597 AI-2 luminescence/OD600 ratio, 9 h; hits give low values; strain lacks LuxN and CqsS sensors; 0 = neutral-control median; in the data active = activity change below about -75%, passing the limit was not always enough;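 note: luminescence divided by OD600 gain over 9 h not by final OD600 alone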
HSP90 inh confirm: HSP90 inhibitors, confirmation, cell lysate, luminescence | shares compounds with HSP90 refold inh | rabbit reticulocyte lysate, luciferase refolding luminescence, 3 h | inhibition, % at 5.9 µM | 2,300 compounds, 64% hits | AID 1846, 2009; in the data active = inhibition above about 18%;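 note: 0% = vehicle wells and 100% = reference inhibitor wells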
luciferase ctr: firefly luciferase inhibitors, HSP90 counter-screen, confirmation, artefact control for HSP90 inhibitor project, biochemical, luminescence, triplicate | AID 1847, 2009 | inhibition, % at 5.9 µM | purified native firefly luciferase | shares compounds with HSP90 refold inh | 2,300 compounds, 48% hits;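 active = inhibition above the mean inhibition of all tested sample wells plus 3 SD, cut at about 10% in these data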;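 note: 0% = DMSO with luciferase and 100% = wells lacking luciferase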
Target sequence (P08659 whole entry, looked up): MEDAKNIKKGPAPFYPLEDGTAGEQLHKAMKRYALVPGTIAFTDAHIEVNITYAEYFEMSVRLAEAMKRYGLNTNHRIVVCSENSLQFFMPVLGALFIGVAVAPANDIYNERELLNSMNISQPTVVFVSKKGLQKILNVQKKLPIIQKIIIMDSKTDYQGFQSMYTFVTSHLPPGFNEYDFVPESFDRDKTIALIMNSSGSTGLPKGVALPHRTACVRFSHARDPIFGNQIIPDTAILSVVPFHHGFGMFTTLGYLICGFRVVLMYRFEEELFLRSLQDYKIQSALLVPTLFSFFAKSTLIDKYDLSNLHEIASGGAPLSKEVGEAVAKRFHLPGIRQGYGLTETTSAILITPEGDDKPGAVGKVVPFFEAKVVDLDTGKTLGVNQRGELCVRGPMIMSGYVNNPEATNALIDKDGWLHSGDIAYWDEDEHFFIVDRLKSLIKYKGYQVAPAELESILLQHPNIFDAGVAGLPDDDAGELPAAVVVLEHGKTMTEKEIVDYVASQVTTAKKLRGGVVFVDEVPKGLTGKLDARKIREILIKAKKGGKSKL
An asterisk follows results filed as active; x = no result given.

SMILES	FXN GAA850 act	HSF1 inhib	HSP90 refold inh	SMARCA2 act	PG9 Ab binder	AI-2 QS mod	HSP90 inh confirm	luciferase ctr
Cc1ccc(-c2cc(C(=O)N/N=C/c3ccco3)[nH]n2)cc1	1.8	2.0	22.1*	2.2	-0.4	17.6	18.6*	24.5*
Cn1ccc(C(=O)Nc2sc3c(c2C(N)=O)CCCCC3)n1	3.3	-10.4	18.6*	4.3	2.4	17.9	37.8*	19.0*
O=C(/C=C/Nc1ccc(F)cc1Br)c1ccccc1	-5.2	-66.1*	18.8*	-2.3	-2.6	27.8	89.0*	82.5*
C[C@H]1CN(C(=O)OC(C)(C)C)CCN1c1ccc(Br)c(C#N)c1	x	x	x	-3.0	-0.5	x	x	x
CCCCNC(=O)C[C@H]1C[C@@]2(C(=O)OC)C(=C[C@H](C(C)(C)C)O[C@@H]2C)N(Cc2ccc3c(c2)OCO3)C1=O	x	x	x	-3.2	-0.3	x	x	x
CC(=O)c1sc(NC(=O)CCS(=O)(=O)c2ccc(F)cc2)nc1C	1.3	x	x	2.4	0.5	x	x	x
FC(F)(F)c1ccc(-c2nc3ccccc3s2)cc1	x	x	x	-4.4	0.6	x	x	x
OCc1ccccc1OCc1ccccc1	x	x	x	-2.6	1.0	x	x	x
Cc1cccc2nc(-c3ccccc3)c(-c3ccc(CN4CCC5(CC4)CNc4ccccc45)cc3)nc12	x	x	x	1.8	0.6	x	x	x
COc1cccc(NC(=O)N2CCc3ccccc3C2)c1	4.0	11.6	21.0*	0.7	-1.2	-7.7	3.2	-14.6
COc1cccc(N2CCN(CC(=O)NCc3c(F)cccc3F)CC2)c1	x	x	x	-2.8	x	x	x	x
COc1ccc(CNC(=O)N(C)C[C@@H]2OCc3ccccc3-c3c(n(C)c4ccccc34)C(=O)N([C@@H](C)CO)C[C@@H]2C)cc1	x	x	x	-3.6	-1.7	x	x	x
O=[N+]([O-])c1cccnc1N/N=C/c1ccccc1O	0.6	-34.1	21.8*	4.0	0.7	9.3	14.4	-1.4
Cc1[nH]n(-c2ccccc2)c(=O)c1N=Nc1ccc(C(N)=O)cc1	0.8	-1.1	25.2*	-2.5	-0.7	12.2	39.0*	-5.4
CCN(Cc1ccncc1)C(=O)c1ccccc1NS(=O)(=O)c1ccc(Br)cc1	-0.8	5.1	21.5*	-1.8	0.8	-0.8	-5.6	-10.7
COc1cccc2c1C(=O)c1ccc3ccccc3c1C2=O	6.2	15.8	26.1*	x	x	4.6	-1.0	-23.6
O=C1C2C(C(=O)N1c1nccs1)C1C=CC2C12CC2 (stereo not drawn)	1.8	-5.3	-3.7	-2.4	-1.4	12.7	x	x
COCc1nnc(NC(=O)CCCCCN2C(=O)c3ccccc3C2=O)s1	2.0	-3.9	0.2	-2.0	-0.8	17.4	x	x
